Test results as given in ChEMBL document CHEMBL4513141, “CO-ADD screening of NIH (USA) - Clinical Collection” (2021).
Entries with a potency or affinity are not part of this list.

test system: Staphylococcus aureus; details: Concentration 20 uM; ASSAY_TEST Inhibition of Bacterial Growth; detection method Absorption (OD600); MEDIA CAMHB; plate type 384well; NBS; CORNING #3640; time 18 hr

**Q.** Which Inhibition does the source give for `CC(C)(C(=O)O)c1ccc(C(O)CCCN2CCC(C(O)(c3ccccc3)c3ccccc3)CC2)cc1.Cl` (configuration not stated) [FEXOFENADINE HYDROCHLORIDE] here?
**A.** 11.48%

**Q.** With `Cn1nnc2c(C(N)=O)ncn2c1=O` [TEMOZOLOMIDE] as the compound, how does the Inhibition read?
**A.** 8.98%

**Q.** With `CC(=O)O[C@]1(C(C)=O)CC[C@H]2[C@@H]3C=C(C)C4=CC(=O)CC[C@]4(C)[C@H]3CC[C@@]21C` [MEGESTROL ACETATE] as the compound, how does the Inhibition read?
**A.** 14.19%

**Q.** How did the Inhibition turn out when `Cc1cnc(C(=O)NCCc2ccc(S(=O)(=O)NC(=O)NC3CCCCC3)cc2)cn1` [GLIPIZIDE] was run?
**A.** 13.08%

**Q.** How did the Inhibition turn out when `Cl.O.O=C1N(c2ccccc2)c2ccccc2C1(Cc1ccncc1)Cc1ccncc1` was run?
**A.** 4.07%

**Q.** For `COc1cc(C)c(/C=C/C(C)=C/C=C/C(C)=C/C(=O)O)c(C)c1C` [ACITRETIN], which Inhibition is on record?
**A.** -32.23%

**Q.** How did the Inhibition turn out when `CC(c1cc2ccccc2s1)N(O)C(N)=O` (configuration not stated) [ZILEUTON] was run?
**A.** -21.42%

**Q.** For `COc1c2occc2cc2ccc(=O)oc12` [METHOXSALEN], which Inhibition is on record?
**A.** 13.34%

**Q.** `COc1cc2nc(N(C)CCCNC(=O)C3CCCO3)nc(N)c2cc1OC` (configuration not stated) [ALFUZOSIN] was tested. Which Inhibition did it give?
**A.** 6%

**Q.** For `CNCC[C@H](Oc1cccc2ccccc12)c1cccs1.Cl` [DULOXETINE HYDROCHLORIDE], which Inhibition is on record?
**A.** -17.99%

**Q.** Which Inhibition does the source give for `CC1=C(C(=O)O)N2C(=O)[C@@H](NC(=O)[C@H](N)c3ccccc3)[C@H]2SC1.O` [CEPHALEXIN] here?
**A.** -0.36%

**Q.** `CC(=O)CCCCn1c(=O)c2c(ncn2C)n(C)c1=O` [PENTOXIFYLLINE] was tested. Which Inhibition did it give?
**A.** 15.42%

**Q.** With `CC(C)c1nc(CN(C)C(=O)N[C@H](C(=O)N[C@@H](Cc2ccccc2)C[C@H](O)[C@H](Cc2ccccc2)NC(=O)OCc2cncs2)C(C)C)cs1` [RITONAVIR] as the compound, how does the Inhibition read?
**A.** 13.2%

**Q.** Which Inhibition does the source give for `CC[C@H](C)C(=O)O[C@H]1C[C@H](O)C=C2C=C[C@H](C)[C@H](CC[C@@H](O)C[C@@H](O)CC(=O)[O-])[C@H]21.[Na+]` [PRAVASTATIN SODIUM] here?
**A.** 12.65%

**Q.** How did the Inhibition turn out when `CC1(C)S[C@@H]2[C@H](NC(=O)[C@H](N)c3ccc(O)cc3)C(=O)N2[C@H]1C(=O)O` [AMOXICILLIN] was run?
**A.** 15.09%

**Q.** How did the Inhibition turn out when `Cc1cnc(NC(=O)C2=C(O)c3ccccc3S(=O)(=O)N2C)s1` [MELOXICAM] was run?
**A.** -0.24%

**Q.** With `CCN(CC)CCOC(=O)C1(C2CCCCC2)CCCCC1.Cl` [DICYCLOMINE HYDROCHLORIDE] as the compound, how does the Inhibition read?
**A.** 8.61%

**Q.** How did the Inhibition turn out when `Cc1ccc(O)c([C@H](CCN(C(C)C)C(C)C)c2ccccc2)c1.O=C(O)C(O)C(O)C(=O)O` [TOLTERODINE TARTRATE] was run?
**A.** -0.49%

**Q.** With `COc1ccc(C2CNC(=O)C2)cc1OC1CCCC1` (configuration not stated) [ROLIPRAM] as the compound, how does the Inhibition read?
**A.** 10.42%

**Q.** For `COc1ccc(-c2oc3c(CC=C(C)C)c(O[C@@H]4O[C@H](CO)[C@@H](O)[C@H](O)[C@H]4O)cc(O)c3c(=O)c2O[C@@H]2O[C@@H](C)[C@H](O)[C@@H](O)[C@H]2O)cc1` [ICARIIN], which Inhibition is on record?
**A.** 11.47%

**Q.** For `CCC(=O)O[C@]1(C(=O)SCF)[C@H](C)C[C@H]2[C@@H]3C[C@H](F)C4=CC(=O)C=C[C@]4(C)[C@@]3(F)[C@@H](O)C[C@@]21C` [FLUTICASONE PROPIONATE], which Inhibition is on record?
**A.** -21.58%

**Q.** For `CCOC(=O)N1CCC(=C2c3ccc(Cl)cc3CCc3cccnc32)CC1` [LORATADINE], which Inhibition is on record?
**A.** 11.88%

**Q.** Which Inhibition does the source give for `COC(=O)C1=C(C)NC(C)=C(C(=O)O[C@@H]2CCCN(Cc3ccccc3)C2)[C@@H]1c1cccc([N+](=O)[O-])c1.Cl` here?
**A.** 8.73%

**Q.** With `Cl.Clc1ccccc1CN1CCc2sccc2C1` [TICLOPIDINE HYDROCHLORIDE] as the compound, how does the Inhibition read?
**A.** 6.77%

**Q.** How did the Inhibition turn out when `NC(=O)c1cccnc1` [NIACINAMIDE] was run?
**A.** 11.51%

**Q.** How did the Inhibition turn out when `CC(=O)Nc1nnc(S(N)(=O)=O)s1` [ACETAZOLAMIDE] was run?
**A.** 15.7%

**Q.** With `CC(C)[N+]1(C)C2CCC1CC(OC(=O)C(CO)c1ccccc1)C2.[Br-]` (configuration not stated) as the compound, how does the Inhibition read?
**A.** 9.02%

**Q.** How did the Inhibition turn out when `O=C1[C@H](CC[C@H](O)c2ccc(F)cc2)[C@@H](c2ccc(O)cc2)N1c1ccc(F)cc1` [EZETIMIBE] was run?
**A.** 5.57%

**Q.** With `COc1ccc2cc([C@H](C)C(=O)[O-])ccc2c1.[Na+]` [NAPROXEN SODIUM] as the compound, how does the Inhibition read?
**A.** 6.58%

**Q.** `CN(C)CCOC(c1ccccc1)c1ccccc1.Cl` [DIPHENHYDRAMINE HYDROCHLORIDE] was tested. Which Inhibition did it give?
**A.** -13.43%

**Q.** How did the Inhibition turn out when `C[C@]12CCC(=O)C=C1CC[C@@H]1[C@@H]2[C@@H](O)C[C@@]2(C)[C@H]1CC[C@]2(O)C(=O)CO` [HYDROCORTISONE] was run?
**A.** 7.72%

**Q.** For `COC(=O)C1=C(C)NC(C)=C(C(=O)OC(C)C)C1c1cccc2nonc12` (configuration not stated) [ISRADIPINE], which Inhibition is on record?
**A.** 14.31%

**Q.** How did the Inhibition turn out when `CC(Cc1ccc(O)c(O)c1)(NN)C(=O)O.O` (configuration not stated) was run?
**A.** 16.15%

**Q.** `CC(CN1c2ccccc2Sc2ccccc21)N(C)C.Cl` (configuration not stated) [PROMETHAZINE HYDROCHLORIDE] was tested. Which Inhibition did it give?
**A.** 15.79%

**Q.** `CC(CCCCC(=O)Nc1ccc(C(F)(F)F)cc1)NCCc1c[nH]cn1.O=C(O)/C=C\C(=O)O.O=C(O)/C=C\C(=O)O` (configuration not stated) was tested. Which Inhibition did it give?
**A.** 7.23%

**Q.** How did the Inhibition turn out when `CN(CCOc1ccc(NS(C)(=O)=O)cc1)CCc1ccc(NS(C)(=O)=O)cc1` [DOFETILIDE] was run?
**A.** 11.97%

**Q.** With `CN(Cc1cnc2nc(N)nc(N)c2n1)c1ccc(C(=O)N[C@@H](CCC(=O)O)C(=O)O)cc1.O` as the compound, how does the Inhibition read?
**A.** 8.23%
